The values below come from ChEMBL document CHEMBL3433997, “St. Jude Leishmania screening dataset” (2016).

The term inhibition denotes the drop in the measured response relative to a control, in per cent.

Holding throughout (format): functional
Test [1] concerns the target Solute carrier family 2, facilitated glucose transporter member 1 (Homo sapiens) (UniProt P11166). Kind of test: ST_JUDE_LEISH: Cytotoxicity at 2uM final concentration against transgenic Leishmania Mexicana promastigotes LmGLUT1 that are glucose transport deficient and complemented with the human glucose transporter GLUT1. Activity is measured by DNA content using SYBR green in vitro.

For test [2], the target named is Hexose transporter 1 (Plasmodium falciparum) (UniProt O97467). Kind of test: ST_JUDE_LEISH: Cytotoxicity at 2uM final concentration against transgenic Leishmania Mexicana promastigotes LmPfHT that are glucose transport deficient and complemented with the Plasmodium falciparum hexose transporter. Activity is measured by DNA content using SYBR green in vitro.
Test [3] addresses Glucose transporter (Leishmania mexicana) (UniProt O61059). The experiment in a line: ST_JUDE_LEISH: Cytotoxicity at 2uM final concentration against transgenic Leishmania Mexicana promastigotes LmGT2 that are glucose transport deficient and complemented with the L. Mexicana glucose transporter 2. Activity is measured by DNA content using SYBR green in vitro.

Each structure is given as a SMILES string.

Chain of Solute carrier family 2, facilitated glucose transporter member 1 (Homo sapiens) (P11166 whole entry): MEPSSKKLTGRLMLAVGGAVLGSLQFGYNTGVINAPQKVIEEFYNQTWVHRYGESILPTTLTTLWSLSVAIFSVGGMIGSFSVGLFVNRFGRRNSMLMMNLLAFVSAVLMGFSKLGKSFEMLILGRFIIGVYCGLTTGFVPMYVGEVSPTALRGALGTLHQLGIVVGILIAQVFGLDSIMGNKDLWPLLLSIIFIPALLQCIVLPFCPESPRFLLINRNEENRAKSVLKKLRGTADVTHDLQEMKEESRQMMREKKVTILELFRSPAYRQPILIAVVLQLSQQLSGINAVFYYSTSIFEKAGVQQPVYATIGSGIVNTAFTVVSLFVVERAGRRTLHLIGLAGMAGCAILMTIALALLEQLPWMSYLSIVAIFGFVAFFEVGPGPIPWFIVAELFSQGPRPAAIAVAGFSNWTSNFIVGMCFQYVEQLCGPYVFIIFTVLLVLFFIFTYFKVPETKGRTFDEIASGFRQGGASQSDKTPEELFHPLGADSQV

`N#Cc1cccc(C(=O)Nc2cccc(-c3cccc(CN4CCNCC4)c3)c2)c1`: the inhibition in test [1] came to 4.13%; in test [2], 6.34%; in test [3], 3.25%.
The corresponding values for `CO/C(=C\C=C\c1cc2cc(Cl)c(Cl)cc2[nH]1)C(=O)NCCCNCCN(C)c1ccccc1` are 4.77%, 2.76% and 1.74%.
In the case of `Cc1cccc(CNc2nc(C)cc(N[C@@H](Cc3ccccc3)C(=O)NCCOc3ccccc3)n2)c1`, the inhibition in test [1] amounted to 16.6%; in test [2], 15.8%; in test [3] it was 11.4%.
With `Cc1nc2ccc(S(=O)(=O)Nc3ccc(C(=O)N[C@@H](CCC(=O)O)C(=O)O)cc3)cc2c(=O)[nH]1`, the results for the inhibition in test [1], in test [2] and in test [3] were 0.38%, -1.45% and 0.45%, respectively.
For the compound `COc1ccc(C2C(C(=O)Nc3cc(OC)c(OC)c(OC)c3)c3cc(OC)c(OC)cc3C(=O)N2C)cc1` (stereo not drawn), the values for the inhibition in test [1], in test [2] and in test [3] were 1.9%, 1.7% and 2.37%, respectively.
Turning to `COc1cccc(CCc2ccc(O)c3c2C[C@H]2C[C@H]4[C@H](N(C)C)C(O)=C(C(N)=O)C(=O)[C@@]4(O)C(O)=C2C3=O)c1`, the inhibition came out at 4.53% in test [1], 4.13% in test [2] and 1.64% in test [3].
Regarding `Cn1nc(-c2cccc(CNCc3ccccc3)c2)c2cnc(NC3CCCC3)nc21`, the inhibition in test [1] was -0.97%; in test [2], 0%; in test [3], -1.01%.
For `Cc1ccc(C(=O)NC2CC2)cc1-c1ccc2c(cnn2S(=O)(=O)c2ccc(F)cc2)c1`, the inhibition in test [1] worked out at 3.39%; in test [2] it was 3.78%; in test [3], 0.4%.
The corresponding values for `CCN(CC)CCNc1ccnc2[nH]c3ccc(Cl)cc3c12` are 1.19%, -0.21% and -0.03%.
Take `O=C(NC1CCCc2ccccc21)C1CCCN(C(=O)c2ccc(O)c(-c3ccc(Cl)c(Cl)c3)c2)C1` (stereo not drawn): the figures for the inhibition in test [1], in test [2] and in test [3] were 1.28%, 2.04% and 2.38%, respectively.
For `CC(CN1CCN(C)CC1)C(=O)Nc1ccc(-c2cccc(-c3nc4cc(F)ccc4[nH]3)c2)cc1` (stereo not drawn), the results for the inhibition in test [1], in test [2] and in test [3] were 2.46%, 2.1% and 5.11%, respectively.
